Structures are written as SMILES. About 64,000 (15%) of roughly 420,000 compounds were called active. Roughly 27% stayed inconclusive and do not appear here. Not all results are given here. A number with no mark means an inactive call. The call rests on the fitted dose curve; in most records, active means well fitted inhibition curve with a large enough effect; inconclusive means small, poorly fitted or top-dose-only effect; inactive means flat fitted curve, though single readings scatter.

Here are results for 53 compounds from PubChem BioAssay AID686978 (National Center for Advancing Translational Sciences (NCATS), 2013).
On the % scale 0 is the no-effect control and ±100 the full control effect; potency means the concentration at half of the fitted maximal effect.

The experiment is described as follows: qHTS for Inhibitors of human tyrosyl-DNA phosphodiesterase 1 (TDP1): qHTS in cells in absence of CPT. Further: nearly all actives have a fitted effect of over 55% in size. Particulars: DT40 Tdp1-/- hTDP1 cells, no CPT, ATP luminescence, 48 h; activity change, negative = growth inhibition: at 46.2 µM (top of the series). The procedure, abridged:
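Growth kinetics read by CellTiter-Glo luminescence after ≥48 hr at 37 °C. Cells: DT40 Tdp1-/- stably carrying human TDP1, 400 per well, compound exposure in the absence of CPT (DMSO vehicle).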
Background: In qHTS, concentration-response curves come from the screen itself.
Turning to `CCc1ccc(N(C(=O)c2csnn2)C(C(=O)NC2CCCCC2)c2ccncc2)cc1` (stereo not drawn), the “activity change, negative = growth inhibition” value is -12.5%. The same measure, in the same setting: the figure for `Cc1cc(C)c(C#N)c(SCc2[nH]nc3c2C(c2ccccc2)C(C#N)=C(N)O3)n1` (stereo not drawn) is -2.46%.

In the case of `CCNC(=O)NNC(=O)C1CC(c2cccs2)=NO1` (stereo not drawn), the “activity change, negative = growth inhibition” value was 1.39%. For the compound `Nc1ccc(C(=O)OCC(=O)NC2CCS(=O)(=O)C2)cc1[N+](=O)[O-]` (stereo not drawn), the “activity change, negative = growth inhibition” value was 33.8%. Same read-out and setting: the figure for `Cc1ccc(NC2=NC(c3ccccc3)n3c(nc(C)cc3=O)N2)cc1` (stereo not drawn) is -4.91%; for `NC(=O)C[C@@H]1NC(=O)CNC(=O)c2cc([N+](=O)[O-])cc(I)c2NCCC(C(N)=O)NC1=O` (stereo partly drawn) it is 18.2%; for `COc1ccc(NC(=O)c2cccc(Cl)c2)c[n+]1[O-]` it is -0.558%. Regarding `CC(Oc1ccc(Cl)cc1)c1ccnn1S(C)(=O)=O` (stereo not drawn), the “activity change, negative = growth inhibition” value is -19.6%.

Regarding `CC(C)n1c(SCC(=O)Nc2ccccc2N2CCCCC2)nc2c1c(=O)n(C)c(=O)n2C`, the Potency is 23.1 µM (active).

As to `O=C(NCc1nnc(SCC(=O)N2CCC(Cc3ccccc3)CC2)o1)c1ccco1`, the “activity change, negative = growth inhibition” value is -3.4%. As for `Cc1cccc(NC(=O)CSc2nnc(CCNC(=O)OC(C)(C)C)o2)c1C`, the “activity change, negative = growth inhibition” value is -2.72%. Still for that read-out and setting: the figure for `Cc1ccc(/C=N\n2c(-c3ccccc3)n[nH]c2=S)s1` is -20.4%; for `COc1ccc2[nH]c3c(=O)n(Cc4ccco4)cnc3c2c1` it is -29.2%; for `NC(=O)CSc1nnc(NC(=O)c2ccc(Br)o2)s1` it is -14.2%. As for `Cc1noc(C)c1C(=O)OC(C)C(=O)Nc1ccc2c(c1)OCO2` (stereo not drawn), the “activity change, negative = growth inhibition” value was -20.5%. `Cc1nn(CCCC(=O)NCc2ccccc2Cl)c(=O)c2nccn12`: the “activity change, negative = growth inhibition” value was -16.9%. `NS(=O)(=O)c1cccc(NC(=O)CC23CC4CC(CC(Br)(C4)C2)C3)c1`: the “activity change, negative = growth inhibition” value is -2.07%.

As for `CCOC(=O)c1csc(NC(=O)c2ccc(S(=O)(=O)N3CCCC3)cc2)n1`, the “activity change, negative = growth inhibition” value is -3.18%. The same measure, in the same setting: the figure for `Cc1ccc(C(=O)Nc2ccc(OCc3cc(=O)n4c5c(sc4n3)CCCC5)cc2)cc1` is -9.99%. `CCCN(CC(=O)Nc1ccc(OC)c(OC)c1)CC(=O)Nc1ccc(F)c(F)c1F`: the “activity change, negative = growth inhibition” value is -8.97%.

Turning to `CCOc1ccc(C2C(C(=O)O)c3ccccc3C(=O)N2CCN2CCOCC2)cc1` (stereo not drawn), the “activity change, negative = growth inhibition” value was -4.91%.

`CC(Oc1ccc(F)cc1)C(=O)N1CCN(c2ncccn2)CC1` (stereo not drawn): the “activity change, negative = growth inhibition” value was 1.97%.

For the compound `CC(=O)N1CCN(C(=O)c2cccc(S(=O)(=O)Nc3ccc(C)cc3)c2)CC1`, the “activity change, negative = growth inhibition” value is -4.18%. Turning to `COc1ccc(CN2C[C@H]3CON(C)[C@H]3C[C@H]2c2ccc(-c3cccc(F)c3)cc2)cc1`, the Potency is 16.4 µM (active). For the compound `Cc1nnc(N/N=C/C2CC=CCC2)[nH]c1=O` (stereo not drawn), the “activity change, negative = growth inhibition” value is -9.68%. `O=C(Nc1cccnc1)c1ccc2c(c1)OCO2`: the “activity change, negative = growth inhibition” value is -29.5%. Take `Cc1cc(Oc2ccccc2)nc(N2CCOCC2)n1`: the “activity change, negative = growth inhibition” value was 2.65%. Take `CS(=O)(=O)c1ccc(-c2nnn(CC(=O)Nc3ccc4c(c3)OCCO4)n2)cc1`: the “activity change, negative = growth inhibition” value was -22.9%. As for `COCCCNC(=O)/C=C/c1ccc(OCc2c(F)cccc2Cl)cc1`, the “activity change, negative = growth inhibition” value is 2.03%.

As to `COc1cc(C=NC2CCCCC2)ccc1O`, the “activity change, negative = growth inhibition” value is -20.7%. Still for that read-out and setting: the figure for `COc1cccc(CNC(=O)Cn2c(=O)c3cccn3c3ccc(F)cc32)c1OC` is 6.54%; for `COC(=O)COc1ccc2c(c1C)O/C(=C\c1ccco1)C2=O` it is -27.7%. On to `COc1cc2c(=O)n(C)c3ccccc3c2cc1OC`, for which the Potency is 11.6 µM (active). On the same count and under the same terms, the figure for `COc1ccc(NC(=O)CN2C(=O)C(c3ccccc3)=NC23CCCCCC3)cc1OC` is 18.4 µM (active); for `CNC(=S)N/N=C/c1ccc(OCc2ccccc2)c(Br)c1` it is 10.3 µM (active). Regarding `Cc1ccc(N2C(=O)C3C4C=CC(CC4)C3C2=O)cc1Cl` (stereo not drawn), the “activity change, negative = growth inhibition” value was -6.19%. Consider `CNC(=S)Nc1ccc([N+](=O)[O-])cc1`, for which the “activity change, negative = growth inhibition” value is -24.8%.

On to `CCCOC(=O)Nc1sc2c(c1C(=O)OCC)CCC2`, for which the “activity change, negative = growth inhibition” value was -8.8%.

Regarding `O=C(NCCC1=CCCCC1)c1ccc2c(c1)N(Cc1ccccc1F)C(=O)c1ccccc1S2(=O)=O`, the Potency was 16.4 µM (active).

Regarding `Cc1nc2c(OCc3ccc(Cl)cc3Cl)cccn2c1N(C)CC1CC1`, the Potency was 16.4 µM (active).

`CC(C)Cn1c(N)c(C(=O)NCc2cccs2)c2nc3ccccc3nc21`: the Potency is 20.6 µM (active). As for `Cc1ccnc(NS(=O)(=O)c2ccc(NC(=O)c3ccc(S(=O)(=O)N4CCOCC4)cc3)cc2)n1`, the “activity change, negative = growth inhibition” value was -8.99%. Consider `CN1CCN(S(=O)(=O)c2ccc(NC(=S)NC(=O)C3CC3)cc2)CC1`, for which the “activity change, negative = growth inhibition” value was -7.98%. The same measure, in the same setting: the figure for `COc1ccc(-c2nn(CC(=O)NC3CCCC3)c3c2cnc2ccc(F)cc23)cc1` is -10.7%; for `COc1ccc(NC(=O)Cn2c(=O)n(Cc3ccc(C(=O)NCc4ccccc4Cl)cc3)c(=O)c3ccccc32)cc1` it is -26.8%. Same read-out and setting: the figure for `COc1ccc(C(=O)N(Cc2ccc(N(C)C)cc2)C2CCS(=O)(=O)C2)cc1` (stereo not drawn) is -15%; for `Cc1occc(=O)c1OCc1c(Cl)cccc1Cl` it is 12.3%. For the compound `CCOC(=O)CSc1nnc(-c2cccc(Br)c2)o1`, the “activity change, negative = growth inhibition” value is -1.45%.

`Cc1cc(C)cc(NC(=S)NCCCN2CCOCC2)c1`: the “activity change, negative = growth inhibition” value is 1.47%. In the case of `O=[N+]([O-])c1ccc(F)cc1Oc1nc(-c2cccnc2)nc2ccccc12`, the Potency was 18.4 µM (active). Take `COc1ccc(OC)c(C(=O)c2ccc(Cl)cc2)c1`: the “activity change, negative = growth inhibition” value is 2.86%. Still for that read-out and setting: the figure for `CC(=O)c1ccc(NC(=O)CCc2nnc3ccc(NCc4ccco4)nn23)cc1` is -26.2%. With `CCOC(=O)N1CCN(C(=O)C[C@@H]2C[C@@]3(C(=O)OC)CC(C)(C)CC=C3N(Cc3ccco3)C2=O)CC1`, the Potency is 18.4 µM (active).
